Data on one compound can be found in ChEMBL document CHEMBL1961873, “Compounds: GSK PKIS; Assays: Nanosyn kinase panel” (2012).

In assay [1] the target is T1, Inhibitor of nuclear factor kappa-B kinase subunit epsilon (Homo sapiens) (UniProt Q14164).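 Also: reported values are averaged percent inhibition figures against human IKKε.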
T1 sequence (whole entry): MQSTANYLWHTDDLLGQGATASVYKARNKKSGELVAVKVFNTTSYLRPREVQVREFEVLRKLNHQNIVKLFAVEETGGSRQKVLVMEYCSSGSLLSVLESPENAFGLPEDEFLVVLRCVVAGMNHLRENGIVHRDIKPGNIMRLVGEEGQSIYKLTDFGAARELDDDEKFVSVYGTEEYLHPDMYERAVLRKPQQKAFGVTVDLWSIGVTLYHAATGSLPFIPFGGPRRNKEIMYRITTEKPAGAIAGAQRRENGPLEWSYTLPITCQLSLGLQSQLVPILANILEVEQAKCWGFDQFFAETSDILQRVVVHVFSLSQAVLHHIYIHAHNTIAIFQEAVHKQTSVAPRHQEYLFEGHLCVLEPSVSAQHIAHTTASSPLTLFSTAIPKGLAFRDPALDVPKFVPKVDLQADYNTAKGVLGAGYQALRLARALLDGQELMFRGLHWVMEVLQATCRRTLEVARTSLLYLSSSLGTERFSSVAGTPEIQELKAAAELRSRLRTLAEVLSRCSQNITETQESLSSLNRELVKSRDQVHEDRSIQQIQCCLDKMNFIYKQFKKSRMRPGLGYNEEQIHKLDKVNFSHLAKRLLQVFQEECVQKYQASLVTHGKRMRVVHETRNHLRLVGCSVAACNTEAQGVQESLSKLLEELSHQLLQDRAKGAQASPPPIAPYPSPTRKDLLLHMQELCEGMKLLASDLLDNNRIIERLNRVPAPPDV
To be noted: at 1 µM.

Assay [2] deals with T2, Serine/threonine-protein kinase Nek1 (Homo sapiens) (UniProt Q96PY6).
T2 sequence (whole entry): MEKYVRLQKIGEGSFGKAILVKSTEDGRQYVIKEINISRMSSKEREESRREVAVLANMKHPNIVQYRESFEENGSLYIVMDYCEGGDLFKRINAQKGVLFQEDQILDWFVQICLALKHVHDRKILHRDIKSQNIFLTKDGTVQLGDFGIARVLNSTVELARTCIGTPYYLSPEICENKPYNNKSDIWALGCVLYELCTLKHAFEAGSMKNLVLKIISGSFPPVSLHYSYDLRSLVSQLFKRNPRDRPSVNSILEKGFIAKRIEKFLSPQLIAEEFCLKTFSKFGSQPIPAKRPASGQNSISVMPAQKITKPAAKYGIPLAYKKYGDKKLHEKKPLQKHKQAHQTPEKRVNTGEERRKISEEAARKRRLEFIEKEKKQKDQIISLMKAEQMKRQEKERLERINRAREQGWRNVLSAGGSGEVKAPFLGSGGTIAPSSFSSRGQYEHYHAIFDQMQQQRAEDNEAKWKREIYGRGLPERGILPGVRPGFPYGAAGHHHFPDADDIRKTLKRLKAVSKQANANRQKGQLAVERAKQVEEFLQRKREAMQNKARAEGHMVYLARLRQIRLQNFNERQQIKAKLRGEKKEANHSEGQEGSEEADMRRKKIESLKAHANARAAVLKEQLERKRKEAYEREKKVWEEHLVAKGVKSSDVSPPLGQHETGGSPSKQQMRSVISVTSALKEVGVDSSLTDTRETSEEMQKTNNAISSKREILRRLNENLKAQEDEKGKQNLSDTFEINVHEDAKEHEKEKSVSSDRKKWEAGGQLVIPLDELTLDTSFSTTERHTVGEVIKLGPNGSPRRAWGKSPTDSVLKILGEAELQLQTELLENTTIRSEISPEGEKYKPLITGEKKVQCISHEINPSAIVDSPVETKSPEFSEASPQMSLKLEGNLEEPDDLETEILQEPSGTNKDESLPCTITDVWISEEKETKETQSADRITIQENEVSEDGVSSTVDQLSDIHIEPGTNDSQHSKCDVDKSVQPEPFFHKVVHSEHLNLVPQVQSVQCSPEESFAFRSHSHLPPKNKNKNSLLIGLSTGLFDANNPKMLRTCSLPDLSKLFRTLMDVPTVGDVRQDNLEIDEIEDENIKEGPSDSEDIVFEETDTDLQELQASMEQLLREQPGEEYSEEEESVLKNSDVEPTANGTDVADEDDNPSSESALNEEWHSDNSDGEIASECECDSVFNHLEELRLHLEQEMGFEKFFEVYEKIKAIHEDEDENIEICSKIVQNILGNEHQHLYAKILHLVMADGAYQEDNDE
To be noted: at 0.1 µM.

Assay [3] has as its target T2, Serine/threonine-protein kinase Nek1 (Homo sapiens). To be noted: at 1 µM.
In assay [4] the target is T3, Serine/threonine-protein kinase Nek2 (Homo sapiens) (UniProt P51955).
T3 sequence (whole entry): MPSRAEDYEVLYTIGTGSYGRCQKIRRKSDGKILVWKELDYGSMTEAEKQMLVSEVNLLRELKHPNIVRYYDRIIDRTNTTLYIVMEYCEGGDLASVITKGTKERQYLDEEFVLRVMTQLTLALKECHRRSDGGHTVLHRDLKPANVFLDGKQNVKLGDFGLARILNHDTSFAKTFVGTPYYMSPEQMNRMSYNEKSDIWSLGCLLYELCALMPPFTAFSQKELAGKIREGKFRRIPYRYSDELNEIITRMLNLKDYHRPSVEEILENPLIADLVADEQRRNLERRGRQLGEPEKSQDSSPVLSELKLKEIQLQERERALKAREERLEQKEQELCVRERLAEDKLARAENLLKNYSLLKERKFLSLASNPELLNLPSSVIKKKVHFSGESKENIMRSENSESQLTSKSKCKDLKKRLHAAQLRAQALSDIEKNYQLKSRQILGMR
To be noted: at 0.1 µM.

The target of assay [5] is T3, Serine/threonine-protein kinase Nek2 (Homo sapiens). To be noted: at 1 µM.
For assay [6], the target named is Serine/threonine-protein kinase Nek6 (Homo sapiens) (UniProt Q9HC98). To be noted: at 0.1 µM.
Sequence of Serine/threonine-protein kinase Nek6 (Homo sapiens) (Q9HC98 whole entry): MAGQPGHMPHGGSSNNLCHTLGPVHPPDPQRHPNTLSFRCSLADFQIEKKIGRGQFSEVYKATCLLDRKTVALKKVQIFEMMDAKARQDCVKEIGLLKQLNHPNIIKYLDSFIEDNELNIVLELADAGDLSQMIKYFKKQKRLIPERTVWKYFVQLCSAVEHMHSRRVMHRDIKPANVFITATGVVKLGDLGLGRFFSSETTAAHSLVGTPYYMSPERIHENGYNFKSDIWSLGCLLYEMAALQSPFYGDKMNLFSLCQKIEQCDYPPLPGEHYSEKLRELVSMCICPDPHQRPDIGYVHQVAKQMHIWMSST
For assay [7] the target is unchanged. To be noted: at 1 µM.
In assay [8] the target is Serine/threonine-protein kinase Nek7 (Homo sapiens) (UniProt Q8TDX7). To be noted: at 0.1 µM.
Sequence of Serine/threonine-protein kinase Nek7 (Homo sapiens) (Q8TDX7 whole entry, looked up): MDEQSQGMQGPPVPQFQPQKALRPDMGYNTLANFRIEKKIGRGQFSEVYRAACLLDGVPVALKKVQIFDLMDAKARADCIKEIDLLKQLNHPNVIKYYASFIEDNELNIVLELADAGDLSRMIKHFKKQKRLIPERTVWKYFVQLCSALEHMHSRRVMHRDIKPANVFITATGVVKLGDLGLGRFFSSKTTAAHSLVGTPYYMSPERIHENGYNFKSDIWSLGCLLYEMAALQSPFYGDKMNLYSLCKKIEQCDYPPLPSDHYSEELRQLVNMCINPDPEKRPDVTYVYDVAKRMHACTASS
For assay [9] the target is unchanged. To be noted: at 1 µM.
For assay [10], the target named is T4, Serine/threonine-protein kinase Nek9 (Homo sapiens) (UniProt Q8TD19).
T4 sequence (whole entry): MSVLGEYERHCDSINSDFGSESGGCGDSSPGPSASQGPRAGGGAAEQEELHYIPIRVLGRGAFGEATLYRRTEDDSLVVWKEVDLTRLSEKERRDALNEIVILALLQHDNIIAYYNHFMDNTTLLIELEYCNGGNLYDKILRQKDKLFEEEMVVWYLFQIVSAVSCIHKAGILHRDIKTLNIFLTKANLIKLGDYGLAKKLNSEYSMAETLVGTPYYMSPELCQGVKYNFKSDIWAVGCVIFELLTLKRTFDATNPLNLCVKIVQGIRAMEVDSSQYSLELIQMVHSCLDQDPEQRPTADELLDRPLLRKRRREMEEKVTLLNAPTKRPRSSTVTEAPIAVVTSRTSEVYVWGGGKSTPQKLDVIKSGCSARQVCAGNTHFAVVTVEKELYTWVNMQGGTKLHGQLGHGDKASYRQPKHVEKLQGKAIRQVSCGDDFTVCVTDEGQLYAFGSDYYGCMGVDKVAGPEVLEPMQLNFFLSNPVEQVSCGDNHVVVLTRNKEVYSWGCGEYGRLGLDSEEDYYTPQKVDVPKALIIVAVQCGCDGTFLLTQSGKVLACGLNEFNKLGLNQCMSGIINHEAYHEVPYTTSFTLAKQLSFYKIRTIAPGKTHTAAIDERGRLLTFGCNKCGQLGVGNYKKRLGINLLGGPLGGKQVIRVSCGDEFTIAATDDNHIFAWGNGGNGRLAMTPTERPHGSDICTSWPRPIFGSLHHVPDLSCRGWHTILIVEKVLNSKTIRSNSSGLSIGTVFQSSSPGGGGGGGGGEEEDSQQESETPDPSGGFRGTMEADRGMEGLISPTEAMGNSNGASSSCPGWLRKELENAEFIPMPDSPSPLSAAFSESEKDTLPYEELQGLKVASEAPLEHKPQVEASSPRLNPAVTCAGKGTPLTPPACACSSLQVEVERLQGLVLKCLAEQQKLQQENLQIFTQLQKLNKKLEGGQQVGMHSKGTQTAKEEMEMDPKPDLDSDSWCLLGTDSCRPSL
To be noted: at 0.1 µM.

In assay [11] the target is T4, Serine/threonine-protein kinase Nek9 (Homo sapiens). To be noted: at 1 µM.
The target of assay [12] is Serine/threonine-protein kinase PLK1 (Homo sapiens) (UniProt P53350). To be noted: at 0.1 µM.
Sequence of Serine/threonine-protein kinase PLK1 (Homo sapiens) (P53350 whole entry): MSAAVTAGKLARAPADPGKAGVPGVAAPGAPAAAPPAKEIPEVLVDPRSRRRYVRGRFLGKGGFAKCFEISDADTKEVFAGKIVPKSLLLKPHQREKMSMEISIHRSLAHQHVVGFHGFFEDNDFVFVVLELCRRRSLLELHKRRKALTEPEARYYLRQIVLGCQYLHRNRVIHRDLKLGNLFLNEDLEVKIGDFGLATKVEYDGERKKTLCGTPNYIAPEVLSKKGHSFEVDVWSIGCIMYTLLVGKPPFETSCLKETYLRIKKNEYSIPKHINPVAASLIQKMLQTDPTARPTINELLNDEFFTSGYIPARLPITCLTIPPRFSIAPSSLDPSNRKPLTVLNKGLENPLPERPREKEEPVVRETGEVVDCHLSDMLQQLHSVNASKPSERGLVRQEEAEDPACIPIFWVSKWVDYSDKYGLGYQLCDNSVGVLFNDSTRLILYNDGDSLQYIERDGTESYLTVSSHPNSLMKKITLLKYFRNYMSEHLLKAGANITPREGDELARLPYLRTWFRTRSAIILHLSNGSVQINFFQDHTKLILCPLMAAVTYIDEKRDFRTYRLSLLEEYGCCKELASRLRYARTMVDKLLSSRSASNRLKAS
The target is the same in assay [13]. To be noted: at 1 µM.
Assay [14] concerns the target T5, Dual specificity protein kinase TTK (Homo sapiens) (UniProt P33981).
T5 sequence (whole entry): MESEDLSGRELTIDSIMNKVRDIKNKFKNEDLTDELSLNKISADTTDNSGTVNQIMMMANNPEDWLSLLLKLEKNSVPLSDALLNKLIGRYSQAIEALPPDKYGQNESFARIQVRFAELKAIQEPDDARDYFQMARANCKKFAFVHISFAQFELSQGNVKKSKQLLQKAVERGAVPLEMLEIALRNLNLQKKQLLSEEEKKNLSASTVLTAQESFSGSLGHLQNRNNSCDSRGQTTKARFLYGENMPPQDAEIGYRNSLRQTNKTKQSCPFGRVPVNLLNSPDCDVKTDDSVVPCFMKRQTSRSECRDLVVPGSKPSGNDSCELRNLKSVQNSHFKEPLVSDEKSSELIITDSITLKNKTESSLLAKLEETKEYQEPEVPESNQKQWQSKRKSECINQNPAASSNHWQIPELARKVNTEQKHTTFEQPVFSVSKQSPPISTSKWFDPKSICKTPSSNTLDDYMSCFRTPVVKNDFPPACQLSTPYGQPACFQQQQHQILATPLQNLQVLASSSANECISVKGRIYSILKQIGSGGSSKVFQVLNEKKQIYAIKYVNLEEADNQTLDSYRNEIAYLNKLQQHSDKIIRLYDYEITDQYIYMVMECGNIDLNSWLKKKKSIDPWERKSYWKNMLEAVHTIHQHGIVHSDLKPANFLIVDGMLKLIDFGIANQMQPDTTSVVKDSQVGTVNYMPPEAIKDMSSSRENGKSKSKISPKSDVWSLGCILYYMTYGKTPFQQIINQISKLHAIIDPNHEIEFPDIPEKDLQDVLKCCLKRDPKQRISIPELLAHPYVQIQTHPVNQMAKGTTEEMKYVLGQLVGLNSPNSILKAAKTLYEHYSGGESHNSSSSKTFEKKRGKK
To be noted: at 0.1 µM.

In assay [15] the test system is T6, Receptor-type tyrosine-protein kinase FLT3 (Homo sapiens), P36888 [D835Y].
T6 sequence (whole entry): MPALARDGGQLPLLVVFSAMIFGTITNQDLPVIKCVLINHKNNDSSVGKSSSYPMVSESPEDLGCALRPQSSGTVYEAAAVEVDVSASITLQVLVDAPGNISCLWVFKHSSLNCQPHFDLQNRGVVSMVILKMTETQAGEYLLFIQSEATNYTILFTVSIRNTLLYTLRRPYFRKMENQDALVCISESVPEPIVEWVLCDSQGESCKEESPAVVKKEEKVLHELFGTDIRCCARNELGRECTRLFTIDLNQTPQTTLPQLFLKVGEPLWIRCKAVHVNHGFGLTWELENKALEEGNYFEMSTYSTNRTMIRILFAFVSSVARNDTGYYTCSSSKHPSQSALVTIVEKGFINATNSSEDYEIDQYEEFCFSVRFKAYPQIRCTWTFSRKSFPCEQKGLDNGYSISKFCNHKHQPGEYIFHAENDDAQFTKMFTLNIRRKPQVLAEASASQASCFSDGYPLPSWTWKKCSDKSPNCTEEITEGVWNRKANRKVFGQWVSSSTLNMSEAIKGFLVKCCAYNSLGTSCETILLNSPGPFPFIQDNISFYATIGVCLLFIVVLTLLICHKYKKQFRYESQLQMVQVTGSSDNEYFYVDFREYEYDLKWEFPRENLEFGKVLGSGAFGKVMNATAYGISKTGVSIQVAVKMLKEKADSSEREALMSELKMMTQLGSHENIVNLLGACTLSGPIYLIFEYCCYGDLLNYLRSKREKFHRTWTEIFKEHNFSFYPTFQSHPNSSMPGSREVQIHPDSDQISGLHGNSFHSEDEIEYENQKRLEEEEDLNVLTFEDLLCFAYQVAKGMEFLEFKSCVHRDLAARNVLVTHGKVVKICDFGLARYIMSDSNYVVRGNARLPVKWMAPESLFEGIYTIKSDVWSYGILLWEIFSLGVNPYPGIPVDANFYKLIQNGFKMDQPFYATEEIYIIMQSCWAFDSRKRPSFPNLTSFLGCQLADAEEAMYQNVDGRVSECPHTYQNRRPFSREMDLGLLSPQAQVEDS
To be noted: at 1 µM.

Assay [16] deals with Vascular endothelial growth factor receptor 3 (Homo sapiens) (UniProt P35916). To be noted: at 0.1 µM.
Sequence of Vascular endothelial growth factor receptor 3 (Homo sapiens) (P35916 whole entry): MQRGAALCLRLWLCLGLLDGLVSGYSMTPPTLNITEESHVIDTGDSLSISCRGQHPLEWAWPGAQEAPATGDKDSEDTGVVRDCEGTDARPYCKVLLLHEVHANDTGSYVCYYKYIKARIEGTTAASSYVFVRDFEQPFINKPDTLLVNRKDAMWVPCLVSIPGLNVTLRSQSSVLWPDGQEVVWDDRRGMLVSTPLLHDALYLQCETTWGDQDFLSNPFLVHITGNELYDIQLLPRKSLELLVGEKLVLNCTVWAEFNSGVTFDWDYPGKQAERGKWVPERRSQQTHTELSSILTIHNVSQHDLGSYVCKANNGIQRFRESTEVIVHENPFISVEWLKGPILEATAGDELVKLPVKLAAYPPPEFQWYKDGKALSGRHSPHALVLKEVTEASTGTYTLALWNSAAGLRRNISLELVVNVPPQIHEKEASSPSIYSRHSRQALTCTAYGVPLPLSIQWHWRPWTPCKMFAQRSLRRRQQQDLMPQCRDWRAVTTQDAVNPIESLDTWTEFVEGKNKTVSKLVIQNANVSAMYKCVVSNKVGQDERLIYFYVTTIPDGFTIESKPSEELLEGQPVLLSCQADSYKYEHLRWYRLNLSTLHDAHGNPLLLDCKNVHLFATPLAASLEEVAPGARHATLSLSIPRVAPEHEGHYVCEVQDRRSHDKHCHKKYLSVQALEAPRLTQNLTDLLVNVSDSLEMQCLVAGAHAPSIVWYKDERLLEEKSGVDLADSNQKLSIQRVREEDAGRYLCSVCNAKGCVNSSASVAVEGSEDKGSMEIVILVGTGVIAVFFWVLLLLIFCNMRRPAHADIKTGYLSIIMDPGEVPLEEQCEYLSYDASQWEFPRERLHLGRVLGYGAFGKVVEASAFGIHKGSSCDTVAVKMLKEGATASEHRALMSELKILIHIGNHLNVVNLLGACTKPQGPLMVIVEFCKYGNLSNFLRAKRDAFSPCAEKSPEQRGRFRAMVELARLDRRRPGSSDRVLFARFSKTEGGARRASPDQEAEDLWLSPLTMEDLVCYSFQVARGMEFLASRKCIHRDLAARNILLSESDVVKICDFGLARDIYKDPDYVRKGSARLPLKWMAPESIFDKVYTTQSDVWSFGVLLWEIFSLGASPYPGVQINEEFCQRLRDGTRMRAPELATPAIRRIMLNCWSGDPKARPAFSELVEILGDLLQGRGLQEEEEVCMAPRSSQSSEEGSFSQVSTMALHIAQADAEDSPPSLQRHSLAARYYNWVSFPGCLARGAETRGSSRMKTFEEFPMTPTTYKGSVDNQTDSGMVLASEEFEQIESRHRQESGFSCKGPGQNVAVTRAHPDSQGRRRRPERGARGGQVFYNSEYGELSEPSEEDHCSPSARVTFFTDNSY
For assay [17] the target is unchanged. To be noted: at 1 µM.
For assay [18], the target named is Macrophage colony-stimulating factor 1 receptor (Homo sapiens) (UniProt P07333). To be noted: at 0.1 µM.
Sequence of Macrophage colony-stimulating factor 1 receptor (Homo sapiens) (P07333 whole entry): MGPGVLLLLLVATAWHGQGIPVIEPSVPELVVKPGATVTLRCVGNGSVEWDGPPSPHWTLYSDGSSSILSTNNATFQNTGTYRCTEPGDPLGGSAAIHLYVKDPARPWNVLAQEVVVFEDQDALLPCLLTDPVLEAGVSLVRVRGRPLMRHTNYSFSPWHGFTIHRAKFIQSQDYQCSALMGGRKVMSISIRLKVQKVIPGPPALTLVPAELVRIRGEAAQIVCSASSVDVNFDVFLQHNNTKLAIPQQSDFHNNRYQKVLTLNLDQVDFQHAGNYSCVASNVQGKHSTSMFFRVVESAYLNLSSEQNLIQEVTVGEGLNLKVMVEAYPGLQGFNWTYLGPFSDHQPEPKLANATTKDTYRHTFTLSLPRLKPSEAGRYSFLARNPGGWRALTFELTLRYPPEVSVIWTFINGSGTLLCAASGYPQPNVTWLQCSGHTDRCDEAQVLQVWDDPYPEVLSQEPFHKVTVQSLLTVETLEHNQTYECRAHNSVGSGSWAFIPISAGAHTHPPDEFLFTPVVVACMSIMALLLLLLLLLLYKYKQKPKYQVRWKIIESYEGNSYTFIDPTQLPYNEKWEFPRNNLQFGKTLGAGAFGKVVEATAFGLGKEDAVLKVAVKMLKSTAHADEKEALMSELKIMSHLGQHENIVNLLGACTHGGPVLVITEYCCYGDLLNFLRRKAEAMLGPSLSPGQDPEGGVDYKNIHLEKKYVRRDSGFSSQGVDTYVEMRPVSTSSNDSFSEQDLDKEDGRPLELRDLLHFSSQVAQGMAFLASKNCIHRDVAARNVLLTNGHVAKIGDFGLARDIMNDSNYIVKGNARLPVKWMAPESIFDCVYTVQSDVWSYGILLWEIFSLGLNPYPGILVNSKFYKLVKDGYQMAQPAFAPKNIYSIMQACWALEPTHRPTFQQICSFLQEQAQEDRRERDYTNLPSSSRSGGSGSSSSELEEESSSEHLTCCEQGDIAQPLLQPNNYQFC
Assay [19] shares this target. To be noted: at 1 µM.
The target in assay [20] is Tyrosine-protein kinase Fyn (Homo sapiens) (UniProt P06241). To be noted: at 0.1 µM.
Sequence of Tyrosine-protein kinase Fyn (Homo sapiens) (P06241 2-537 limits assumed): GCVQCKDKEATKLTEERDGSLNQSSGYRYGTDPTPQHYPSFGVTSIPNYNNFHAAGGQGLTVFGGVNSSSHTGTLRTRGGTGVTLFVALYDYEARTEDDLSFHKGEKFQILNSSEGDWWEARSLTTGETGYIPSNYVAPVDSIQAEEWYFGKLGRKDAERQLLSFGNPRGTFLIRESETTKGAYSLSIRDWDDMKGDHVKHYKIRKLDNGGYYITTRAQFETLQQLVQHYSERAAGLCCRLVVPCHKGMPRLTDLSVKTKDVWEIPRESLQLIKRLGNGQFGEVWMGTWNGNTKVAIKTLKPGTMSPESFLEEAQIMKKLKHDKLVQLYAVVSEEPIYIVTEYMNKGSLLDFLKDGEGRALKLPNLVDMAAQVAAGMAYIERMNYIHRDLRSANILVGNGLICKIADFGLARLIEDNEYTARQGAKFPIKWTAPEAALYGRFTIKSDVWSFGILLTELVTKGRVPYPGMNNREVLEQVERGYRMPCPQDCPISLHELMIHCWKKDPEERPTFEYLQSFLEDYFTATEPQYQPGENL

In the case of `CCn1c(-c2nonc2N)nc2ccc(F)cc21`, the inhibition is 11% in [1]; 3.29% in [2]; 4.51% in assay [3]; 6.07% in assay [4]; 7.52% in [5]; 5.03% in assay [6]. Besides, the inhibition in [7] turned out to be 5.4%; in assay [8], 5.72%; in assay [9] it was 3.91%; in assay [10], 5.14%; in assay [11], 6.41%; in [12] it was 6.39%. Also, the inhibition turned out to be 4.59% in assay [13]; 12.1% in assay [14]; 1.01% in assay [15]; 6.14% in assay [16]; 6.77% in assay [17]; 1.29% in assay [18]. Also, the inhibition in assay [19] came to 0.35%; in [20], 2.04%.

By inhibition is commonly meant how much of the control response was suppressed. A high value points to a strong effect.
